Out of some 5,500 compounds screened, about 2,000 (36%) were called active. Roughly 18% stayed inconclusive and do not appear here. Rule as the data show it: active = normalized growth mostly below about 0.91 (no sharp cut-off); inconclusive = no clear call, values can overlap the other calls; inactive = mostly above about 0.92. Some of the results follow.
Assay: chemical genetic growth profiling, strain panel (AID 1159580);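 also: tested at 20 µM; growth read once vehicle control cultures reached saturation at 30 °C; 1 = growth at the plate median or of vehicle wells; lower values mean less growth of the strain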
Settings: S. cerevisiae deletion strains, growth OD
[1] = locus YAR019C, strain CDC15, stronger effect = lower value
[2] = locus YBL105C, strain PKC1, stronger effect = lower value
[3] = locus YBR135W, strain CKS1, stronger effect = lower value
[4] = locus YBR136W, strain MEC1, stronger effect = lower value
[5] = locus YBR160W, strain CDC28, stronger effect = lower value
[6] = locus YDL017W, strain CDC7, stronger effect = lower value
[7] = locus YDL028C, strain MPS1, stronger effect = lower value
[8] = locus YDL101C, strain DUN1, stronger effect = lower value
[9] = locus YDL108W, strain KIN28, stronger effect = lower value
[10] = locus YDL132W, strain cdc53, stronger effect = lower value
[11] = locus YDL214C, strain PRR2, stronger effect = lower value
[12] = locus YDR052C, strain DBF4, stronger effect = lower value
[13] = locus YDR054C, strain cdc34, stronger effect = lower value
[14] = locus YDR226W, strain ADK1, stronger effect = lower value
[15] = locus YDR477W, strain SNF1, stronger effect = lower value
[16] = locus YER123W, strain YCK3, stronger effect = lower value
[17] = locus YER133W, strain GLC7, stronger effect = lower value
[18] = locus YFL009W, strain cdc4, stronger effect = lower value
[19] = locus YFL029C, strain CAK1, stronger effect = lower value
[20] = locus YFR003C, strain YPI1, stronger effect = lower value
[21] = locus YFR019W, strain FAB1, stronger effect = lower value
[22] = locus YFR028C, strain CDC14, stronger effect = lower value
[23] = locus YGR040W, strain KSS1, stronger effect = lower value
[24] = locus YGR052W, strain FMP48, stronger effect = lower value
[25] = locus YGR092W, strain DBF2, stronger effect = lower value
[26] = locus YHR030C, strain SLT2, stronger effect = lower value
[27] = locus YHR079C, strain IRE1, stronger effect = lower value
[28] = locus YHR082C, strain KSP1, stronger effect = lower value
[29] = locus YHR205W, strain SCH9, stronger effect = lower value
[30] = locus YIL147C, strain SLN1, stronger effect = lower value
[31] = locus YJL095W, strain BCK1, stronger effect = lower value
[32] = locus YJL128C, strain PBS2, stronger effect = lower value
[33] = locus YJL157C, strain FAR1, stronger effect = lower value
[34] = locus YJR016C, strain ILV3, stronger effect = lower value
[35] = locus YJR066W, strain TOR1 (second series), stronger effect = lower value
[36] = locus YJR066W, strain TOR1, stronger effect = lower value
[37] = locus YKL048C, strain ELM1, stronger effect = lower value
[38] = locus YKL067W, strain YNK1, stronger effect = lower value
[39] = locus YKL101W, strain HSL1, stronger effect = lower value
[40] = locus YKL193C, strain SDS22, stronger effect = lower value
[41] = locus YKL203C, strain TOR2, stronger effect = lower value
[42] = locus YLR133W, strain CKI1, stronger effect = lower value
[43] = locus YLR403W, strain SFP1, stronger effect = lower value
[44] = locus YML070W, strain DAK1, stronger effect = lower value
[45] = locus YMR001C, strain CDC5, stronger effect = lower value
[46] = locus YMR205C, strain PFK2 (second series), stronger effect = lower value
[47] = locus YMR277W, strain FCP1, stronger effect = lower value
[48] = locus YNL006W, strain LST8, stronger effect = lower value
[49] = locus YNL020C, strain ARK1, stronger effect = lower value
[50] = locus YNL161W, strain CBK1, stronger effect = lower value
[51] = locus YNL183C, strain NPR1, stronger effect = lower value
[52] = locus YNL207W, strain RIO2, stronger effect = lower value
[53] = locus YNL222W, strain SSU72, stronger effect = lower value
[54] = locus YNL307C, strain MCK1 (second series), stronger effect = lower value
[55] = locus YOL078W, strain AVO1, stronger effect = lower value
[56] = locus YOL136C, strain PFK27, stronger effect = lower value
[57] = locus YOR061W, strain CKA2, stronger effect = lower value
[58] = locus YOR119C, strain RIO1, stronger effect = lower value
[59] = locus YOR231W, strain MKK1, stronger effect = lower value
[60] = locus YOR329C, strain SCD5, stronger effect = lower value
[61] = locus YPL031C, strain PHO85, stronger effect = lower value
[62] = locus YPL153C, strain RAD53, stronger effect = lower value
[63] = locus YPL204W, strain HRR25, stronger effect = lower value
[64] = locus YPL209C, strain IPL1, stronger effect = lower value
[65] = locus YPL256C, strain CLN2, stronger effect = lower value
[66] = locus YPR025C, strain CCL1, stronger effect = lower value
[67] = locus YPR106W, strain ISR1, stronger effect = lower value
[68] = locus YPR111W, strain DBF20, stronger effect = lower value
[69] = strain NNK1, stronger effect = lower value
[70] = strain TSCII, stronger effect = lower value

Measured: normalized growth

O=C(NCCNc1ncc(Cl)cc1C(F)(F)F)C(F)(F)Sc1ccccc1
inactive: [1] 0.982 | [2] 0.978 | [3] 0.975 | [4] 0.984 | [5] 0.979 | [6] 0.977 | [7] 0.992 | [8] 0.982 | [9] 0.981 | [10] 0.977 | [11] 0.987 | [12] 0.982 | [13] 0.991 | [14] 0.982 | [15] 0.996 | [16] 1.01 | [17] 1 | [18] 0.979 | [19] 0.984 | [20] 0.985 | [21] 0.996 | [22] 0.982 | [23] 0.991 | [24] 1.14 | [25] 0.994 | [27] 1.17 | [28] 1.19 | [29] 0.975 | [30] 0.986 | [31] 1.16 | [32] 0.934 | [33] 0.985 | [34] 0.989 | [35] 1.01 | [36] 1.19 | [37] 0.973 | [38] 0.991 | [39] 0.984 | [40] 0.973 | [41] 1.08 | [42] 0.979 | [43] 0.998 | [44] 0.986 | [45] 0.969 | [46] 0.984 | [47] 0.975 | [48] 0.983 | [49] 0.978 | [50] 0.984 | [51] 1.13 | [52] 0.989 | [53] 0.976 | [54] 0.972 | [55] 0.981 | [56] 1 | [57] 0.992 | [58] 1.02 | [59] 1.12 | [60] 0.985 | [61] 0.99 | [62] 1.01 | [63] 0.995 | [64] 0.983 | [66] 0.984 | [67] 0.982 | [68] 0.979 | [69] 0.993 | [70] 0.978
active: [26] 1.2 [resistant] | [65] 1.25 [resistant]

O=C(NCCNc1ncc(C(F)(F)F)cc1Cl)C(F)(F)Sc1ccccc1
inactive: [1] 0.985 | [2] 0.983 | [3] 0.971 | [4] 0.973 | [5] 0.984 | [6] 0.977 | [7] 0.97 | [8] 0.976 | [9] 0.957 | [10] 0.988 | [11] 0.898 | [12] 0.986 | [13] 0.978 | [14] 0.982 | [15] 0.919 | [16] 0.828 | [17] 0.924 | [18] 0.982 | [19] 0.988 | [20] 0.972 | [21] 0.885 | [22] 0.989 | [23] 0.916 | [24] 0.978 | [25] 0.909 | [26] 0.99 | [27] 0.994 | [28] 1 | [29] 0.912 | [30] 0.974 | [31] 0.98 | [32] 0.914 | [33] 0.887 | [34] 0.974 | [35] 0.899 | [36] 0.989 | [37] 0.939 | [38] 0.91 | [39] 0.908 | [40] 0.984 | [41] 0.991 | locus YLR113W, strain HOG1, stronger effect = lower value 0.883 | [42] 0.916 | [43] 0.922 | [44] 0.876 | [45] 0.978 | [46] 0.907 | [47] 0.983 | [48] 0.978 | [49] 0.894 | [50] 0.985 | [51] 0.961 | [52] 0.983 | [53] 0.979 | [54] 0.905 | [55] 0.98 | [56] 0.893 | [57] 0.868 | [58] 0.966 | [59] 0.939 | [60] 0.987 | [61] 0.912 | [62] 0.907 | [63] 0.936 | [64] 0.975 | [65] 1 | [66] 0.98 | [67] 0.984 | [68] 0.968 | [69] 0.982 | [70] 0.982

— PubChem BioAssay AID1159580 (chemical genetic matrix, 2015)
